# According to PubChem BioAssay (EPA / NIEHS):
# Inconclusive results are not listed. The source made the active and inactive calls. The calls were made as follows, unless noted: active = hit-call score of the fitted dose curve at least 0.9, where 1 is the maximum; inconclusive = response in the unintended direction; inactive = score below 0.9.
# Experiments:
# [1] = TOX21_p53_BLA_p5_viability: Viability Assessment in the Tox21 HCT-116 p53 Agonism Beta-lactamase Assay, Phase 5 (AID 2283600)
# In short: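 HCT-116 p53 beta-lactamase reporter cells, 4000/well, were exposed to compound (pin transfer, 217-fold dilution) for 16 hours at 37C. Cellular ATP was read by CellTiter-Glo luminescence after 30 min at room temperature.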
# [2] = read-out: xenobiotic metabolism (CYP2C9), CYP2C9 (gene 1559); assay: CLD_CYP2C9_6hr: CellzDirect (CLD) Gene Expression Assay for xenobiotic metabolism (CYP2C9) at 6 hours (AID 2283664)
# In short: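 Primary human hepatocytes dosed daily with test chemicals at multiple concentrations; harvested at 6 h. CYP2C9 mRNA induction measured by qNPA chemiluminescence. Gain of signal fitted against 0.2% DMSO vehicle; cytotoxicity annotated from phase-contrast morphology.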
# [3] = target: Cellular tumor antigen p53 (Homo sapiens) (UniProt P04637); assay: TOX21_p53_BLA_p4_ratio: Tox21 HCT-116 p53 Agonism Beta-lactamase Assay, Ratio, Phase 4 (AID 2283601)
# In short: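 HCT-116 p53 beta-lactamase reporter cells (4000/well) preincubated 5 h, then compound (217-fold dilution of DMSO stock) for 16 h at 37C. CCF4-AM substrate added 2 h at room temperature; 460/530 nm emission ratio fitted upward versus DMSO.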
# [4] = target: Cellular tumor antigen p53 (Homo sapiens) (UniProt P04637); assay: TOX21_p53_BLA_p5_ratio: Tox21 HCT-116 p53 Agonism Beta-lactamase Assay, Ratio, Phase 5 (AID 2283599)
# In short: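 HCT-116 p53-bla cells (4000/well) plated 5 h, dosed with compound (217-fold DMSO dilution) for 16 h at 37 C; CCF4-AM substrate 2 h at room temperature. Activity is the 460/530 nm emission ratio (405 nm excitation), fitted in gain-of-signal direction versus DMSO.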
# [5] = CCTE_Harrill_HTTr_Apoptosis_PRF_DMEM_12hr: (Pilot) CCTE's 12-hour Apoptosis Assessment for the High-Throughput Transcriptomics (HTTr) Platform, in MCF-7 cells cultured in phenol red-free DMEM + 10% charcoal-stripped fetal bovine serum, Harrill Lab (AID 2283985; active = hit-call score of the fitted dose curve at least 0.9, where 1 is the maximum; inactive = score below 0.9)
# In short: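 MCF-7 cells in phenol red-free DMEM with 10% charcoal-stripped FBS, eight-point dilution series, 12 h exposure. Caspase-3/7 activation imaged by high content imaging with CellEvent Green reagent; bidirectional fit vs DMSO.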
# [6] = ACEA_ER_AUC_viability: ACEA Biosciences xCELLigence Real-Time Cell Analysis on Estrogen Receptor Agonism for Viability (AID 2283782);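 also: continuous compound exposure with impedance area under curve over 80 h; hit means loss of impedance signal meaning reduced cell growth or viability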
# In short: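 T47D cells preconditioned in phenol red-free RPMI with charcoal-stripped FBS, then dosed with 8-point 1:4 series from 100 uM (up to 0.5% DMSO). Impedance monitored up to ~80 h; area-under-curve loss versus DMSO taken as viability.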
# [7] = TOX21_TRB_BLA_Agonist_Followup_viability: Viability Assessment in the Tox21 Thyroid Hormone Receptor beta Agonism Beta-lactamase (BLA) Follow-Up Assay (AID 2283956)
# In short: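 TRb-bla HEK293T cells (GAL4-DBD/human TRb LBD) in 2% charcoal-stripped FBS medium were exposed 18 h at 37C to 11 concentrations in triplicate. CellTiter-Glo ATP luminescence was read after 30 min at room temperature, with bidirectional fitting against DMSO.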
# Cellular tumor antigen p53 (Homo sapiens), sequence (P04637 whole entry, looked up): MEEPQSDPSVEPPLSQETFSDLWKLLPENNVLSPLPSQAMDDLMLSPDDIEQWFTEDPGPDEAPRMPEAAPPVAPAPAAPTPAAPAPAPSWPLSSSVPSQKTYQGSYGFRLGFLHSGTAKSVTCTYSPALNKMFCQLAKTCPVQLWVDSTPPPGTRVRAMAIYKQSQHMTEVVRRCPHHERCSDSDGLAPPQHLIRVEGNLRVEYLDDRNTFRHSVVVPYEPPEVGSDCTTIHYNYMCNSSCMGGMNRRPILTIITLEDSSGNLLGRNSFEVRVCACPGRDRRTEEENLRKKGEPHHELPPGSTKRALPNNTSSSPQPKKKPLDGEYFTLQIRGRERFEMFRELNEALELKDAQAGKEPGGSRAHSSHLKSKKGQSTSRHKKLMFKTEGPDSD
smiles,measurement,setting,value
NC(=O)c1cc([N+](=O)[O-])cc([N+](=O)[O-])c1,outcome,[1],inactive
CCOC(=O)C(C)Oc1ccc(Oc2cnc3cc(Cl)ccc3n2)cc1 (stereo not given),outcome,[2],inactive
CN=C=O,outcome,[3],inactive
COc1ccc2[nH]cc(CCN(C(C)C)C(C)C)c2c1,outcome,[4],inactive
same,outcome,[3],inactive
O=P(Cl)(Cl)Cl,outcome,[4],inactive
same,outcome,[1],inactive
same,outcome,[3],inactive
CC(C)C(=O)Nc1ccc([N+](=O)[O-])c(C(F)(F)F)c1,outcome,[5],inactive
CC(=O)O[C@]1(C(C)=O)CC[C@H]2[C@@H]3C=C(Cl)C4=CC(=O)[C@@H]5C[C@@H]5[C@]4(C)[C@H]3CC[C@@]21C,outcome,[5],inactive
CC(C)=CC1C(C(=O)OC(C#N)c2cccc(Oc3ccccc3)c2)C1(C)C (stereo not given),outcome,[6],inactive
Nc1ncn([C@H]2C[C@H](O)[C@@H](CO)O2)c(=O)n1,outcome,[7],inactive
NC(=O)OCCCc1ccccc1,outcome,[4],inactive
same,outcome,[1],inactive
same,outcome,[3],inactive
CN(CCO)CCO,outcome,[1],inactive
same,outcome,[3],inactive
CC1(C)NC(=O)N(c2ccc([N+](=O)[O-])c(C(F)(F)F)c2)C1=O,outcome,[5],inactive
CCCN1CCC[C@@H]2Cc3[nH]ncc3C[C@H]21,outcome,[1],inactive
same,outcome,[3],inactive
